Assay in all cases: DAPPL (digital affinity profiling via proximity ligation, sequencing); 10 mM Tris-HCl pH 7.5, 50 mM NaCl, 1 mM DTT, 4% glycerol, room temperature, 30 min; GST-TFs on glutathione beads, 16-mer random dsDNA library, 0.1% formaldehyde crosslink after washing; high values mean tight binding
Settings in all cases: protein: recombinant; tags: N-terminal GST; dsDNA, one strand shown

Experiment [1] deals with T1, FLI1 (Homo sapiens, UniProt Q01543 1-452).
T1 sequence: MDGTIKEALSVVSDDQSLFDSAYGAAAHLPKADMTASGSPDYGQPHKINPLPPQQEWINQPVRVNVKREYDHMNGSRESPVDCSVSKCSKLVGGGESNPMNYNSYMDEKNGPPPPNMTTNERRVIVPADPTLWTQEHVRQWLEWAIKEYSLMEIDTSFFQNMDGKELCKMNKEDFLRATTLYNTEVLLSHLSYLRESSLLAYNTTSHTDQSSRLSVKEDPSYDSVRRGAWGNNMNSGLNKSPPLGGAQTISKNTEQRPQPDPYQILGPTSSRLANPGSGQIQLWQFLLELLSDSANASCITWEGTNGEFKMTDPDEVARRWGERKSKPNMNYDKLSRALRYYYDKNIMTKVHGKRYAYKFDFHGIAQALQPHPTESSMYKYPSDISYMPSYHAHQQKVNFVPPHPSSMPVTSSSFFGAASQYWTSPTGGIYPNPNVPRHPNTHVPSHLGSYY
An outline of the steps:
(§1)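 Pools of DNA-barcoded human transcription factors, expressed in yeast as GST fusions on glutathione beads and combined with a tag-only sample, were incubated with 200 nmole of a 16-mer random double-stranded DNA library. Incubation took 30 min at room temperature in Tris/NaCl/DTT/glycerol buffer and was followed by washing, 0.1% formaldehyde crosslinking, proximity ligation (BsaI/T4 ligase, 1 h, 37 °C), PCR amplification and sequencing on an Illumina NextSeq500. Binding signal is the ratio of a hexamer's read frequency for a factor to its frequency for the tag-only sample.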

Experiment [2] deals with T2, GABPA (Homo sapiens, UniProt Q06546 1-454).
T2 sequence: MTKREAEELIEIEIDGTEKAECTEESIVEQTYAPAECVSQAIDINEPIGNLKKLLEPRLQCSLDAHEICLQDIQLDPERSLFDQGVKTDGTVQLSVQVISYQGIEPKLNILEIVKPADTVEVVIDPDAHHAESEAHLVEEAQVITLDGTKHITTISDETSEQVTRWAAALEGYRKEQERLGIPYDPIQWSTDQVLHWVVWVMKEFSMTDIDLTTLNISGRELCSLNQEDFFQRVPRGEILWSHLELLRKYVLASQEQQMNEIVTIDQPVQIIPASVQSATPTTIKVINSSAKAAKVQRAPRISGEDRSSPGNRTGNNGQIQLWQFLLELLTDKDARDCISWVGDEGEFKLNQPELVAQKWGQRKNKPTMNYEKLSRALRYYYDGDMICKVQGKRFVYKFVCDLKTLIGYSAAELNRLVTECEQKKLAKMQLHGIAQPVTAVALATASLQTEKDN
An outline of the steps: as §1

Experiment [3] addresses T3, ERG (Homo sapiens, UniProt P11308 1-479).
T3 sequence: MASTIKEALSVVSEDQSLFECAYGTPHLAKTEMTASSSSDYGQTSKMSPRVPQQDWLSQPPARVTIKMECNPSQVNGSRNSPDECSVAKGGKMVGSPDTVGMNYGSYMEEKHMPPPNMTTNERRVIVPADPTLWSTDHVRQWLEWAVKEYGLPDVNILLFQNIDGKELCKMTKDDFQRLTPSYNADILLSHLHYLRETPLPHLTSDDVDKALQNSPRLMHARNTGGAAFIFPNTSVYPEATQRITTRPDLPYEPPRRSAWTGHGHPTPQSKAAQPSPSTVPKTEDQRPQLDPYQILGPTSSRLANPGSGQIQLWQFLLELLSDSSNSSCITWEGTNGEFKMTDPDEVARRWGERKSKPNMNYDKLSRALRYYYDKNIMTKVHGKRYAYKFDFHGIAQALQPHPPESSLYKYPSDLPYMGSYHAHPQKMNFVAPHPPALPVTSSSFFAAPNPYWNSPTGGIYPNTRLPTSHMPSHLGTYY
An outline of the steps:
as §1

For experiment [4], the target named is ELF1 (Homo sapiens, UniProt P32519 1-619). An outline of the steps:
as §1

The target in experiment [5] is T4, EHF (Homo sapiens, UniProt Q9NZC4 1-300).
T4 sequence: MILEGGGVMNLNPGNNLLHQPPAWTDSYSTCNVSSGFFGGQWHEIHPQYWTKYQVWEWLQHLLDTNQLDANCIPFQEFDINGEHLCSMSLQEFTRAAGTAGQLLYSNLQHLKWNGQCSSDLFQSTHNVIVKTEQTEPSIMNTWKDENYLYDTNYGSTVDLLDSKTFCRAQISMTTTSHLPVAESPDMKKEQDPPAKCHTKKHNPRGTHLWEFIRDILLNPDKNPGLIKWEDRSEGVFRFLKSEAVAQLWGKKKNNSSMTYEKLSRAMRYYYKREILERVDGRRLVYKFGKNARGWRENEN
An outline of the steps:
as §1

For experiment [6], the target named is SPI1 (Homo sapiens, UniProt P17947 1-270). The method in brief: as §1
In experiment [7] the target is SPIB (Homo sapiens, UniProt Q01892 1-262). An outline of the steps: as §1
SPIB, sequence (Q01892 whole entry): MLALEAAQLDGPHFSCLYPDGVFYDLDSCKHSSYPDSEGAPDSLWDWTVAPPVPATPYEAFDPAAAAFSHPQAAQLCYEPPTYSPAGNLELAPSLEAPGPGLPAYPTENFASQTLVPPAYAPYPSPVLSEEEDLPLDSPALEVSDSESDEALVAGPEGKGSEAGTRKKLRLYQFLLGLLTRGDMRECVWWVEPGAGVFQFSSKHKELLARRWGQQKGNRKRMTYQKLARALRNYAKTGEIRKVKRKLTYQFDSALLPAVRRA
The target in experiment [8] is ETV5 (Homo sapiens, UniProt P41161 1-510). The method in brief: as §1
ETV5, sequence (P41161 whole entry): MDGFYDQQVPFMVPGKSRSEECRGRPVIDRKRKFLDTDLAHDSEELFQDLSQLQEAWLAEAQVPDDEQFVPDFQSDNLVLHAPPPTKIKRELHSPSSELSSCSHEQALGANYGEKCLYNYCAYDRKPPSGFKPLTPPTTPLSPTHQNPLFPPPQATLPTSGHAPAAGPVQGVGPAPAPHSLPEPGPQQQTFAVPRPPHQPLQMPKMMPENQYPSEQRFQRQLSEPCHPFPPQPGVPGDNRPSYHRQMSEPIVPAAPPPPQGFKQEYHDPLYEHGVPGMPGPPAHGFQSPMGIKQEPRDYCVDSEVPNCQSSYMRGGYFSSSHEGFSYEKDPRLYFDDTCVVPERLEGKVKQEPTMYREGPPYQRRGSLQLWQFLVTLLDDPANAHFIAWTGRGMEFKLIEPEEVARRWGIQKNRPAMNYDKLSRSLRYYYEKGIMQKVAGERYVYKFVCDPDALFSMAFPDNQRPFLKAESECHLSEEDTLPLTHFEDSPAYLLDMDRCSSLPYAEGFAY
Experiment [9] has as its target T5, SPIC (Homo sapiens, UniProt Q8N5J4 1-248).
T5 sequence: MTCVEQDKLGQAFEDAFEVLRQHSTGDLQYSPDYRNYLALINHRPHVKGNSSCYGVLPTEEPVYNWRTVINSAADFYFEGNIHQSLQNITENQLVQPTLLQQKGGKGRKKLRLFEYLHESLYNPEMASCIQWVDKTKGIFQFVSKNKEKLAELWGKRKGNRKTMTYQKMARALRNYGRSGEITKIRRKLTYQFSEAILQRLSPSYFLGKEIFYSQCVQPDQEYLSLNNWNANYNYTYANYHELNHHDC
An outline of the steps:
as §1

Experiment [10] has as its target ELF4 (Homo sapiens, UniProt Q99607 1-663). An outline of the steps: as §1
The target of experiment [11] is ETV1 (Homo sapiens, UniProt P50549 1-477). An outline of the steps:
as §1

The target of experiment [12] is T6, ERF (Homo sapiens, UniProt P50548 1-548).
T6 sequence: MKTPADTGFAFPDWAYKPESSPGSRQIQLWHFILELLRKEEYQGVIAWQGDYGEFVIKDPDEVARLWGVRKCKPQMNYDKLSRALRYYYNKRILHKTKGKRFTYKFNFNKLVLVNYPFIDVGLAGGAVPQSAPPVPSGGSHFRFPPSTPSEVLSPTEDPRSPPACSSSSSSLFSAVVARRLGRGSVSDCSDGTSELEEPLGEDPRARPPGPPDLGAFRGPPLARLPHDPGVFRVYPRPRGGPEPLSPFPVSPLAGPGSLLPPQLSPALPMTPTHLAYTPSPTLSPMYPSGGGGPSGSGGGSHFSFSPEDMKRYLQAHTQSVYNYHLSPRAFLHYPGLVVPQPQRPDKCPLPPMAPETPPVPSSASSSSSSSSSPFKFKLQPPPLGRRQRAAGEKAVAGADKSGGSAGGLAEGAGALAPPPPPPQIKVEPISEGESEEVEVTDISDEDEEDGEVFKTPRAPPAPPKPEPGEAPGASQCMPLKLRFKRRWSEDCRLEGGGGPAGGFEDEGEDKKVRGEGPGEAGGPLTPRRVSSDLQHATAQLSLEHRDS
An outline of the steps:
as §1

Experiment [13] deals with T7, ETV3L (Homo sapiens, UniProt Q6ZN32 1-361).
T7 sequence: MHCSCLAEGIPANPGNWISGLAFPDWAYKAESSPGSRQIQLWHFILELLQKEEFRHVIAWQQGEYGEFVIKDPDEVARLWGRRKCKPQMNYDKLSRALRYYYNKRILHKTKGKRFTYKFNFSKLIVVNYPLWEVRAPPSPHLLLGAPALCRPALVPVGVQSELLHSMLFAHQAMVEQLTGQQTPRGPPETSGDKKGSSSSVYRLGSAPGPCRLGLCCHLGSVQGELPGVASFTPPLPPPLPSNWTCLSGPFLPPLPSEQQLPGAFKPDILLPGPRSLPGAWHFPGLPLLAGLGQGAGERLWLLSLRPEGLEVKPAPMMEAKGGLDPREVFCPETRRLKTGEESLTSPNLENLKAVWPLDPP
The method in brief: as §1

Experiment [14] addresses T8, ETS2 (Homo sapiens, UniProt P15036 1-469).
T8 sequence: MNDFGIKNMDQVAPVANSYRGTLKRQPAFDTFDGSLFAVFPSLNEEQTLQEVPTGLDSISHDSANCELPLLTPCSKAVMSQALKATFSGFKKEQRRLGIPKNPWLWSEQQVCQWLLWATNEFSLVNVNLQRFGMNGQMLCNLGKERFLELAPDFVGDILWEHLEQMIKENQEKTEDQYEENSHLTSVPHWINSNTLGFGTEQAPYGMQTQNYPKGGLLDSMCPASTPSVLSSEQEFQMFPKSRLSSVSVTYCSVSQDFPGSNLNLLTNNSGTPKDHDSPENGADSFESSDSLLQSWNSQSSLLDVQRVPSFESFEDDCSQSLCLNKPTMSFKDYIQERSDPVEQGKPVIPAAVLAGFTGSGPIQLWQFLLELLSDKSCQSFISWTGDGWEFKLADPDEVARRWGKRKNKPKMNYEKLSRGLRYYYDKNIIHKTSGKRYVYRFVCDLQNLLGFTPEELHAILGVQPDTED
The method in brief: as §1

Experiment [15] deals with T9, SPDEF (Homo sapiens, UniProt O95238 1-335).
T9 sequence: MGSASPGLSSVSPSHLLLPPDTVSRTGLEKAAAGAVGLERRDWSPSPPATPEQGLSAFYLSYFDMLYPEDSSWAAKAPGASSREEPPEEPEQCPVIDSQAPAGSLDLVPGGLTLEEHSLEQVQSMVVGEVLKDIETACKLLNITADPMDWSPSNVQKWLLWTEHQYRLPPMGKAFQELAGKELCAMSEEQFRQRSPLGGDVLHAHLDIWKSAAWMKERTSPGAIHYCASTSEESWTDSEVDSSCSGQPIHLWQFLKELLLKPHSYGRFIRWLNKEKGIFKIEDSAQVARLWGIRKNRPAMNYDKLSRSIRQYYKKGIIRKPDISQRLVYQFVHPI
The method in brief: as §1

The target in experiment [16] is T10, ELF5 (Homo sapiens, UniProt Q9UKW6-2 1-255).
T10 sequence: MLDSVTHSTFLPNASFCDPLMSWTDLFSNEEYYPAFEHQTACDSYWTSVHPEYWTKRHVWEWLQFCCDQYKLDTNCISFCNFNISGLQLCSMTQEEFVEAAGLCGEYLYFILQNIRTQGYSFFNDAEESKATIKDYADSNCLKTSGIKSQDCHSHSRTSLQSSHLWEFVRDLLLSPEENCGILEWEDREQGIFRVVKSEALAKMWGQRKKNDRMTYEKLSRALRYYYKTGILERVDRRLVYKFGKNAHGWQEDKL
An outline of the steps:
as §1

For experiment [17], the target named is T11, ETV3 (Homo sapiens, UniProt P41162-2 1-143).
T11 sequence: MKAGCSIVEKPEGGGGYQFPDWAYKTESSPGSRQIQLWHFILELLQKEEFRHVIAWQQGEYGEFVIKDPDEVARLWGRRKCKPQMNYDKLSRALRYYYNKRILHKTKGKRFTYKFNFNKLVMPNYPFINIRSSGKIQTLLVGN
An outline of the steps: as §1

Experiment [18] concerns the target ETV6 (Homo sapiens, UniProt P41212 1-452). The method in brief:
as §1

ETV1, sequence (P50549 whole entry): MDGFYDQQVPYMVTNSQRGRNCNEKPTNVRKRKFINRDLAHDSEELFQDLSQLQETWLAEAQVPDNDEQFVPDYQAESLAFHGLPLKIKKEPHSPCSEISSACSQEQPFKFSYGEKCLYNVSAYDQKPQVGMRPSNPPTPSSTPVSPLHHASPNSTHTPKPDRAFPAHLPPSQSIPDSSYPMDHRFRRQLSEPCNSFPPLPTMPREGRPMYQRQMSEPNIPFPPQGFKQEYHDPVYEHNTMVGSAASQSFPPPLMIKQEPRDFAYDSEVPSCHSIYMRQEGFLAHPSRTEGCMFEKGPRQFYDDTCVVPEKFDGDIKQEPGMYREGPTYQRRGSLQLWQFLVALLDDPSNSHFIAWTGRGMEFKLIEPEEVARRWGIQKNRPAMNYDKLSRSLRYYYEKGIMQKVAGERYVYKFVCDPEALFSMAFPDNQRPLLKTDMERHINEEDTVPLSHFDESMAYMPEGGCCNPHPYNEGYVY
ELF1, sequence (P32519 whole entry): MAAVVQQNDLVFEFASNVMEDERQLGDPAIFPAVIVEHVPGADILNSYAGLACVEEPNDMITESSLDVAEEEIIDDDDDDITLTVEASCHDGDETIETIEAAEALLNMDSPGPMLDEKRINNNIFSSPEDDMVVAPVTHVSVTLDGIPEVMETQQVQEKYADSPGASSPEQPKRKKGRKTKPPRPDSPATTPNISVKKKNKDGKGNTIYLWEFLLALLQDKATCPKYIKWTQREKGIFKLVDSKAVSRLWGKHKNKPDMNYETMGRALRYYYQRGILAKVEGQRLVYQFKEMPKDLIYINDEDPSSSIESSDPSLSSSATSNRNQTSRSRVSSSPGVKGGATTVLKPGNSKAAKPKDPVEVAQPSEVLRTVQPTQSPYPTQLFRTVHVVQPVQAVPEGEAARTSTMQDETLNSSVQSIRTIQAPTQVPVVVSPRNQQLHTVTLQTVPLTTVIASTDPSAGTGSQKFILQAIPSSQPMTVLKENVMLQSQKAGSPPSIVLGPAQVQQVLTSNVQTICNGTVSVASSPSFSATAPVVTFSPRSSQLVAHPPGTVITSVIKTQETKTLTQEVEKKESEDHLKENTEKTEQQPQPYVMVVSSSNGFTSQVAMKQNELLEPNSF
ELF4, sequence (Q99607 whole entry): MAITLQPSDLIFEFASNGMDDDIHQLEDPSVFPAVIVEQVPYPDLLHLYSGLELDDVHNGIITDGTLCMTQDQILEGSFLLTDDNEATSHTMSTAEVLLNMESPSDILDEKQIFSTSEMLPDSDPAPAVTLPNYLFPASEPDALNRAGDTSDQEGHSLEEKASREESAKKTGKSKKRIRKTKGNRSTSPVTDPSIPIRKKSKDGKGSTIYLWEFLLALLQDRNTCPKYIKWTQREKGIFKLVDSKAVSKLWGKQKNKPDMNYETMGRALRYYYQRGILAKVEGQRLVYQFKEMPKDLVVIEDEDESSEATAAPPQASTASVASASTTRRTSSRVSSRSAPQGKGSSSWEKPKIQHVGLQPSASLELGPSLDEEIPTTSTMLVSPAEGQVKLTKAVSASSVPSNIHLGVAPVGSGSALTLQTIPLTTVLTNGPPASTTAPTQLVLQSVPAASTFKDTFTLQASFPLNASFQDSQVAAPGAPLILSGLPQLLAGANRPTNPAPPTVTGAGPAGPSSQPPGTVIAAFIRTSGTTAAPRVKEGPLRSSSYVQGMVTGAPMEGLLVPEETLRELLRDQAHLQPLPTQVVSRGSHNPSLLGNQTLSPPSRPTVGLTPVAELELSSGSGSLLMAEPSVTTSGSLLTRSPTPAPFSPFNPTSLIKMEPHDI
ETV6, sequence (P41212 whole entry): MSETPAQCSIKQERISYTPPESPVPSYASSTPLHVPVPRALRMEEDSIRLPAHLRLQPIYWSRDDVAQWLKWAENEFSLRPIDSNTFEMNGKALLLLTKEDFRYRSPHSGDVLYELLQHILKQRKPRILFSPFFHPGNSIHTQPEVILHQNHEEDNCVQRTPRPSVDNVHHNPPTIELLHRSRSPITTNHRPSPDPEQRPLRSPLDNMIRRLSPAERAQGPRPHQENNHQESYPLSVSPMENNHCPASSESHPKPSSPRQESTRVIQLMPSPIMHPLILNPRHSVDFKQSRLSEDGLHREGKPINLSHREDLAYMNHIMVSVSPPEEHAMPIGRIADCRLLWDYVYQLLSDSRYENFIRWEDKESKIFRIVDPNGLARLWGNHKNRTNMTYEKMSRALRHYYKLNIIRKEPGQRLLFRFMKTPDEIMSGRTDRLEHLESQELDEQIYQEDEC

As to TGTGGT, the binding signal was 1.08 fold enrichment (6-mer frequency, TF over GST control) in experiment [1]; 1.09 fold enrichment (6-mer frequency, TF over GST control) in experiment [2]; 1.07 fold enrichment (6-mer frequency, TF over GST control) in [3]; 1.01 fold enrichment (6-mer frequency, TF over GST control) in experiment [4]; 1.08 fold enrichment (6-mer frequency, TF over GST control) in experiment [5]; 1.05 fold enrichment (6-mer frequency, TF over GST control) in experiment [6]. Also, the binding signal is 1.16 fold enrichment (6-mer frequency, TF over GST control) in experiment [7]; 1.04 fold enrichment (6-mer frequency, TF over GST control) in experiment [8]; 1.02 fold enrichment (6-mer frequency, TF over GST control) in experiment [9]; 1.04 fold enrichment (6-mer frequency, TF over GST control) in [10]; 1.01 fold enrichment (6-mer frequency, TF over GST control) in experiment [11]; 1.06 fold enrichment (6-mer frequency, TF over GST control) in experiment [12]. Also, the binding signal is 1.04 fold enrichment (6-mer frequency, TF over GST control) in [13]; 1.05 fold enrichment (6-mer frequency, TF over GST control) in [14]; 1.07 fold enrichment (6-mer frequency, TF over GST control) in experiment [15]; 1.03 fold enrichment (6-mer frequency, TF over GST control) in experiment [16].

Consider GTTACG, for which the binding signal in experiment [1] is 1.08 fold enrichment (6-mer frequency, TF over GST control); in [2], 1.01 fold enrichment (6-mer frequency, TF over GST control); in [3], 1.01 fold enrichment (6-mer frequency, TF over GST control); in experiment [4], 1.07 fold enrichment (6-mer frequency, TF over GST control); in [5], 1.03 fold enrichment (6-mer frequency, TF over GST control); in [6], 1.01 fold enrichment (6-mer frequency, TF over GST control). For the same sequence, the binding signal was 1.03 fold enrichment (6-mer frequency, TF over GST control) in experiment [8]; 1.05 fold enrichment (6-mer frequency, TF over GST control) in [9]; 1.02 fold enrichment (6-mer frequency, TF over GST control) in [10]; 1.07 fold enrichment (6-mer frequency, TF over GST control) in experiment [11]; 1.06 fold enrichment (6-mer frequency, TF over GST control) in experiment [12]; 1.14 fold enrichment (6-mer frequency, TF over GST control) in [13]. For the same sequence, the binding signal in experiment [14] was 1.06 fold enrichment (6-mer frequency, TF over GST control); in experiment [15], 1.04 fold enrichment (6-mer frequency, TF over GST control); in experiment [17] it was 1.04 fold enrichment (6-mer frequency, TF over GST control); in experiment [18] it was 1.09 fold enrichment (6-mer frequency, TF over GST control).

Source of the values: publication PMC7862700, “An all-to-all approach to the identification of sequence-specific readers for epigenetic DNA modifications on cytosine”.
